Data taken from PubChem BioAssay AID493033 (ICCB-Longwood Screening Facility, Harvard Medical School, 2011).
“And” between values parts separate entries of the source, which are not always exact repeats. Identical values can stand only once. In all, about 100,000 compounds went through this assay and about 930 (0.93%) were called active. The full list was thinned out, with actives kept by preference. A number with no mark means an inactive call. Cut-off read from the data, not from the text of the source: active = inhibition mostly above about 56% (no sharp cut-off); inactive = mostly below about 77%.

What follows are molecules tested against Salicylate synthase (Mycobacterium tuberculosis (strain CDC 1551 / Oshkosh)) (UniProt P9WFX0) (assay: MbtI salicylate synthase inhibitors, primary screen, biochemical, fluorescence intensity (AID 493033)). Conditions: purified MbtI enzyme, fluorescence intensity read-out, stronger effect = higher value, concentration not given here.
Chain of Salicylate synthase (Mycobacterium tuberculosis (strain CDC 1551 / Oshkosh)) (P9WFX0 whole entry, looked up): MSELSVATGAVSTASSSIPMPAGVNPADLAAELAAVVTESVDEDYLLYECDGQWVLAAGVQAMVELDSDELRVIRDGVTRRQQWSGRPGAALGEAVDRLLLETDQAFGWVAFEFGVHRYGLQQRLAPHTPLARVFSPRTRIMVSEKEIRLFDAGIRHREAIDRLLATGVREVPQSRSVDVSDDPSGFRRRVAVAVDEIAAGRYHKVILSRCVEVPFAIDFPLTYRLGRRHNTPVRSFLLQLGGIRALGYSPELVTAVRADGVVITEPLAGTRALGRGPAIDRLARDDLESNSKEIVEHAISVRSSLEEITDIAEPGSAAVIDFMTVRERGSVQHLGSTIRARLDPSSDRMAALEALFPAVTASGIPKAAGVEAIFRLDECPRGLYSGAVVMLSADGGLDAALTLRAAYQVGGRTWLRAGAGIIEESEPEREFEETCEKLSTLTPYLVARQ
`COC(=O)c1cccc(OCC(O)CNC2CCN(Cc3ccccc3)CC2)c1` (stereo not given) gave an inhibition of 12.9%.
Molecule `C/C(=N/NC(=O)CCc1ccccc1)C1CC1` has an inhibition of -4.85%.
`CCOC(=O)CSc1cc(C)nc(SCC(=O)OCC)n1` showed an inhibition of 7.15%.
`O=C(OCCCn1c(=O)[nH]c2ccccc21)c1ccc(S(=O)(=O)N2CCOCC2)cc1` was tested, and the inhibition was -5%.
Molecule `CC1(C)CC(=O)C(Sc2ccc(Cl)cc2)=C(N2CCOCC2)C1` has an inhibition of 4.9%.
`c1ccc(C(N2CCOCC2)N2CCOCC2)cc1` gave an inhibition of -2.5%.
In the case of `Cc1nc(SCC(=O)c2ccc(NS(C)(=O)=O)cc2)n(C2CCCCC2)c1C`, the inhibition is reported as -5.8%.
Work on `O=c1[nH][nH]c(=O)c2cc(N3CCCC3)ccc12` yielded an inhibition of -10.9%.
In the case of `S=c1[nH]nc(Nc2ccccc2)s1`, the inhibition is reported as 99.7% (active).
Work on `CC1CCCCC1NC(=O)COc1ccc(C#N)cc1` (stereo not given) yielded an inhibition of -7.1%.
Work on `CCS(=O)(=O)Nc1ccc(Cl)cn1` yielded an inhibition of 89.8%.
`CC(C)n1c(-c2ccncc2)n[nH]c1=S` was tested, and the inhibition was 93.6% (active).
`Fc1ccc(NC(=S)N2CCN=C2Nc2ccc(F)cc2)cc1` was tested, and the inhibition was 72.3% (active).
`Cc1cc2ncn(-c3ccc(S(=O)(=O)N4CCCC4)cn3)c2cc1C` gave an inhibition of 35.2%.
`Cc1nn2c(=O)/c(=C/c3ccccc3)sc2nc1=O` was tested, and the inhibition was -1.65%.
`CCc1ccc(N/N=C(\C#N)C(=O)N2CCN(C)CC2)cc1` was tested, and the inhibition was 6%.
Molecule `Cn1c(SCc2nc(-c3cccs3)no2)nnc1-c1ccncc1` has an inhibition of -11.6%.
`CCOc1cccc2sc(NC(C)=O)nc12` showed an inhibition of 17.4%.
With `CC(C)(C)CNC(=S)NN` the inhibition was -14.9%.
For `Cc1ccccc1NC(=O)CSC(=O)c1ccccc1`, the inhibition was 75% (active).
`COC(=O)c1cc(Cl)cc(Cl)c1O` gave an inhibition of -95.7%.
Work on `NS(=O)(=O)c1ccc(CCNC(=O)CN2CC(=O)Nc3ccccc32)cc1` yielded an inhibition of 14.2%.
For `CN=Cc1cc(-c2ccccc2)sc1S`, the inhibition was 95.8% (active).
Work on `COC(=O)c1ccc(N)cc1` yielded an inhibition of 16.6%.
Work on `Cc1onc(-c2ccccc2)c1C(=O)NNc1ccc(C(C)(C)C)cc1` yielded an inhibition of 3.55%.
Molecule `COc1ccc(-n2c(SCC(=O)c3ccc4c(c3)NC(=O)CO4)nc3ccccc3c2=O)cc1OC` has an inhibition of -1.55%.
With `CCN(CC)c1ccc2oc(=O)c(C)nc2c1` the inhibition was 94.8% (active).
In the case of `CC1=NOC(=O)C1C(c1cccc(Br)c1)c1c(C)[nH]n(-c2ccccc2)c1=O` (stereo not given), the inhibition is reported as 98.3% (active).
Work on `CCCCN=Cc1c(O)n(-c2ccc(Cl)cc2)c(=O)[nH]c1=O` yielded an inhibition of 21.5%.
`COC(=O)c1cccc(NC(=O)CCCN2C(=O)c3ccccc3C2=O)c1` was tested, and the inhibition was -11.5%.
With `Oc1c(C(c2cccnc2)N2CCOCC2)ccc2cccnc12` (stereo not given) the inhibition was 91.7% (active).
In the case of `O=C(CCn1c(=O)oc2ccccc21)Sc1ccc(C(F)(F)F)cc1`, the inhibition is reported as 70.7% (active).
Molecule `N/C(COc1ccccc1)=N\O` has an inhibition of -4.9%.
In the case of `S=C(c1ccc(-c2ccccc2)o1)N1CCCCC1`, the inhibition is reported as 102% (active).
For `Cc1nc(Cc2nnc(SC/C(O)=C(\C#N)c3nc4ccccc4[nH]3)o2)cs1`, the inhibition was 25.6%.
Work on `COC(=O)c1ccc(CSCC(=O)Nc2ccc(C)c(C)c2)o1` yielded an inhibition of -3.9%.
In the case of `CCN(CC)c1ccc(-n2nc3cc(C)c(NC(C)=O)cc3n2)cc1`, the inhibition is reported as 88.6%.
`O=C(CSc1nnc(-c2ccncc2)n1-c1ccccc1)Nc1ccccc1` was tested, and the inhibition was 0.45%.
In the case of `S=C(Cc1ccccc1)N1CCCCC1`, the inhibition is reported as 29.6%.
For `O=C(O)Cc1cn(-c2ccccc2)nc1-c1cccs1`, the inhibition was -32.5%.
Work on `O=C(CSc1nccn1-c1ccc(F)cc1)Nc1ccccc1` yielded an inhibition of 9.1%.
For `CC(C)Cn1c(SCc2nnc(-c3ccccc3)o2)nnc1-c1ccccc1F`, the inhibition was -1.55%.
`COCCCn1cc(C(=O)c2cc(F)ccc2O)cc(C#N)c1=O` showed an inhibition of 0.95%.
`O=C(c1ccc(Cl)cc1)N1CCCC1` gave an inhibition of -5.1%.
With `O=C(O)C1CCC(CNCc2cccc(Br)c2)CC1` (stereo not given) the inhibition was -9.65%.
Work on `COc1ccc(NC(=S)N2CCCCC2)cc1` yielded an inhibition of -6.7%.
Molecule `Cc1csc(NC(=O)C2CCC(CNS(=O)(=O)c3cccc4nsnc34)CC2)n1` (stereo not given) has an inhibition of -0.3%.
Work on `Oc1c(C(Nc2ccccn2)c2cccnc2)ccc2cccnc12` (stereo not given) yielded an inhibition of 28.4%.
Work on `CC(C)n1nc(C(N)=O)c2ccccc2c1=O` yielded an inhibition of 14.1%.
`S=c1[nH]nc(-c2ccncc2)n1/N=C/c1cccnc1` was tested, and the inhibition was -6.8% and -8.55%.
For `CCOC(=O)Cc1n[nH]c(=S)n1C1CCCC1`, the inhibition was 13.4%.
In the case of `O=C(CSc1nc(-c2ccccc2)nc2c1CCCC2)N/N=C/c1ccco1`, the inhibition is reported as -6.4%.
`O=C(NCC1CCN(c2ccc(S(=O)(=O)N3CCOCC3)cc2)CC1)Nc1cccc(F)c1` showed an inhibition of -7.4%.
`Oc1cc2c(cc1O)CN(C(=S)NCCc1ccc(Cl)cc1)CCC2` was tested, and the inhibition was 100% (active).
In the case of `O=C(C1=Cc2sc3c(c2CS1)CCCC3)N1CCCC1`, the inhibition is reported as 98.8% (active).
`COc1cc2c(cc1OC)C(c1cc3cc4c(cc3[nH]c1=O)OCO4)N(C(=O)C1CCC1)CC2` (stereo not given) showed an inhibition of 87.5%.
Work on `O=C1c2ccccc2C(=O)N1CNc1ccccc1C1CC1` yielded an inhibition of -16.8%.
`CCOC(=O)C1=C(C)NC(C)=C(C(=O)OCC)C1C(=O)OCc1cc(=O)n2cc(C)ccc2n1` was tested, and the inhibition was -9.2%.
With `O=C(c1ccco1)N1CCN(C(=O)c2cnn(-c3ccccc3)c2-n2cccc2)CC1` the inhibition was -6.6%.
Work on `COC(=O)c1cccc(Cn2nc(C)c(Cl)c2C)c1` yielded an inhibition of -1.2%.
Work on `COc1ccccc1Nc1nc2c(S(=O)(=O)c3c(C)cc(C)cc3C)nnn2c2ccccc12` yielded an inhibition of 3.35%.
With `CC(C)Cn1nccc1N` the inhibition was -12%.
Molecule `N#CC(C#N)=CNCCc1ccncc1` has an inhibition of -4.8%.
Molecule `CCOc1ccc(OCCBr)cc1` has an inhibition of -5.55%.
For `CCCN(CC1CC1)Cn1c(=S)sc2ccccc21`, the inhibition was 65.8% (active).
`Cc1ccc(NC(=O)COC(=O)C2CCC2)cc1Cl` showed an inhibition of -5.6%.
With `COc1ccc(OC)c(NC(=O)CS)c1` the inhibition was 97.5% (active).
In the case of `C=CCn1c(SCC(=O)c2ccc(N(C)S(C)(=O)=O)cc2)nnc1C1CCCCC1`, the inhibition is reported as 0.8%.
In the case of `CCc1ccccc1NC(=O)CSc1nc2c(c(=O)[nH]1)CCC2`, the inhibition is reported as 9.6%.
Molecule `O=C(CS(=O)(=O)c1ccccc1)Nc1ccccc1O` has an inhibition of -1.55%.
